We go through 15 compounds from PubChem BioAssay (NCATS).

Structures are written as SMILES. Values joined by “and” are separate entries in the source; they are usually repeats but may differ in a detail not shown here. Equal values may be shown once. Records with an inconclusive call do not appear. Unmarked numbers belong to inactive results. Calls come from the whole dose curve; as a rule, active = well fitted activation curve with a large enough effect; inconclusive = small, poorly fitted or top-dose-only effect; inactive = no such curve, though single readings can be large or run the other way.

Chain of Cellular tumor antigen p53 (Homo sapiens) (P04637 whole entry, looked up): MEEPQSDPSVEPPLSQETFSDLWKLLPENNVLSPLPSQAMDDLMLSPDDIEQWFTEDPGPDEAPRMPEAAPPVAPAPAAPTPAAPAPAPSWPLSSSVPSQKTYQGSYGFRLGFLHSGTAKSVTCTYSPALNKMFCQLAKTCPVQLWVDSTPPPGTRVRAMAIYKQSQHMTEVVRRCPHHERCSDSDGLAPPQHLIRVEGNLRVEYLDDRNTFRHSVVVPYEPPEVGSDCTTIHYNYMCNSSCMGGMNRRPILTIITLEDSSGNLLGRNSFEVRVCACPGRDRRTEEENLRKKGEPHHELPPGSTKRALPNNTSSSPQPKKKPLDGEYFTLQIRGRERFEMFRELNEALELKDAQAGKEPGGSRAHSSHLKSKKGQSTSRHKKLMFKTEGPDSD

This experiment addresses Cellular tumor antigen p53 (Homo sapiens) (UniProt P04637). The experiment in a line: Primary qHTS for small molecule compounds that upregulate eGFP-tagged delta133p53alpha (in N-terminal) cells. (AID 2060322).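 Note: cells pre-induced with doxycycline then dosed without doxycycline; series mostly up to about 56 µM; 0% = DMSO vehicle and 100% = reference activator; nearly all actives have a fitted effect of over 75% in size.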 Conditions: NCI-H358 eGFP-delta133p53alpha fluorescence, 24 h; activation: active compounds read high. The method, boiled down: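 NCI-H358 cells pre-induced 24 h with 10 ng/ml doxycycline for eGFP-delta133p53alpha, plated dox-free and exposed 24 h at 37C to titrated compounds. Fixed, Hoechst-stained; gated GFP peak intensity by laser scanning cytometry, normalized to DMSO (0%) and 57.5 uM 5-azacytidine (100%).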
For orientation: In qHTS, concentration-response curves come from the screen itself.
For `COc1cc(C(O)CO)ccc1O` (stereo not given), the activation was -14%. The value for `O=C1C2C=CC=CC2=NC(=S)N1CCN1CCC(=C(c2ccc(F)cc2)c2ccc(F)cc2)CC1` (stereo not given) was -39.4%; that for `CCN(CC)CC(=O)Nc1c(C)cccc1C` was -3.35% and -7.58%. The value for `COC(=O)C1=C(C)NC(C)=C([N+](=O)[O-])C1c1ccccc1C(F)(F)F` (stereo not given) was -39.9%; that for `NC(N)=NCc1cccc(I)c1` was -18.3%; that for `CN(C)CC/C=C1\c2ccccc2COc2ccccc21` was -10.9% and -21.6%. For `CN1CC(O)C(O)C(O)C1CO` (stereo not given) the value was 9.95%; for `COc1ccc2c(c1)c(CC(=O)O)c(C)n2C(=O)c1ccccc1`, -16.8%; for `O=C(O)CNC(=O)C(CS)Cc1ccccc1` (stereo not given), -14.4%. In the case of `Cc1nc2ccccn2c(=O)c1CCN1CCC(C(=O)c2ccc(F)cc2)CC1`, the activation was 0.565% and -12%. For `C[C@H](Cc1ccccc1)Nc1ncnc2c1ncn2[C@@H]1O[C@H](CO)[C@@H](O)[C@H]1O` the value was -29.5%; for `CO/N=C(\C(=O)N[C@@H]1C(=O)N2C(C(=O)O)=C(COC(C)=O)CS[C@H]12)c1csc(N)n1`, 2.44%; for `Nc1ccc(-c2nc3ccc(-c4nc5ccc(N)cc5[nH]4)cc3[nH]2)cc1`, -9.36%. For `N=C(N)SCCN` the value was -11.7%; for `Nc1ccc(S(=O)(=O)Nc2ccnn2-c2ccccc2)cc1`, 12.6% and 48.1% and -20.4%.
